Values joined by “and” are separate entries in the source; they are usually repeats but may differ in a detail not shown here. Identical values can stand only once. Active and inactive are the calls of the source.
Key:
[1] = tested on: Plasmodium falciparum Sir2 (PF13_0152, Sir2A); assay: Plasmodium falciparum Sir2A binding compounds – biochemical, small-molecule microarray, 635 nm fluorescence, primary screen (AID 1098); conditions: fluorescence 635 nm, higher = more signal;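 also: score merges spot fluorescence intensity with its signal-to-noise ratio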
[2] = probe aDKK1 binding to arrayed compounds – biochemical, biotinylated probe, 635/667 nm fluorescence, primary screen (AID 1099); conditions: small-molecule microarray, higher = more signal;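 also: score merges 667nm spot fluorescence with signal to noise across triplicate slides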
[3] = probe aCHRDL2 binding to arrayed compounds – biochemical, biotinylated probe, 635/667 nm fluorescence, primary screen (AID 1100); conditions: small-molecule microarray, higher = more signal
[4] = change in splice reporter luminescence, either direction, cell-based, HEK293, spliceosome inhibition project, primary screen (AID 1101); conditions: HEK293 splicing luciferase reporter, 24 h, higher = more signal, called active from +8 up or from −8 down;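 also: HEK293 cells carrying a splicing-competent luciferase reporter gene; test concentration not given here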
[5] = molecular target: Fibroblast growth factor 10 (Homo sapiens) (UniProt O15520); assay: compounds binding fibroblast growth factor 10 – biochemical, small-molecule microarray, 635 nm fluorescence, primary screen (AID 1102); conditions: FGF10 binding, fluorescence 635 nm, higher = more signal
[6] = tested on: glycogen synthase kinase-3 (GSK3A per assay name; protocol says GSK3B); assay: compounds binding glycogen synthase kinase-3 – biochemical, small-molecule microarray, 635 nm fluorescence, GSK3A, primary screen (AID 1103); conditions: fluorescence 635 nm, higher = more signal; also: the record names both GSK3A and GSK3B
[7] = molecular target: Epidermal growth factor receptor (Homo sapiens) (UniProt P00533); assay: compounds binding epidermal growth factor receptor – biochemical, small-molecule microarray, 635 nm fluorescence, primary screen (AID 1104); conditions: EGFR binding, higher = more signal;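 also: score merges 667 nm emission intensity with spot signal to noise over triplicate slides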
[8] = molecular target: Follistatin-related protein 3 (Homo sapiens) (UniProt O95633); assay: compounds binding follistatin-related protein 3 – biochemical, small-molecule microarray, 635 nm fluorescence, primary screen (AID 1105); conditions: FSTL3 binding, higher = more signal;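 also: score merges emission near 667 nm and signal to noise per printed spot across three slides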
[9] = molecular target: Dickkopf-related protein 1 (Homo sapiens) (UniProt O94907); assay: small molecules binding DKK1 protein – biochemical, small-molecule microarray, 635 nm fluorescence scan, primary screen (AID 1106); conditions: higher = more signal;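 also: score merges emission near 667 nm with signal to noise over three replicate slides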
[10] = tested on: Inhibin beta A chain (activin A); assay: small molecules binding activin A – biochemical, small-molecule microarray, 635 nm fluorescence scan, primary screen (AID 1107); conditions: INHBA, higher = more signal;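 also: mouse activin A protein probed at 4.33 µg/mL on printed slides; score merges bound-protein fluorescence near 667 nm with spot signal-to-noise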
[11] = tested on: Human papillomavirus type 1a protein E7 (residues 44-93); assay: small molecules binding HPV E7 44-93 – biochemical, small-molecule microarray, residues 44-93, 635 nm fluorescence, primary screen (AID 1108); conditions: fluorescence 635 nm, higher = more signal;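 also: E7 fragment applied at 1 µg/mL in TBST for 1 h at 4 C; score combines spot fluorescence with its signal to noise ratio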
[12] = hepatitis C replication reporter changes, two-sided – Huh7 cells, luciferase reporter, HCV replication inhibitor project, primary screen (AID 1109); conditions: Huh7 HCV replicon luciferase reporter, 48 h; higher = more signal;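 also: huh7 hepatoma cells harbouring a luciferase neomycin HCV replicon reporter; luciferase luminescence as measure of HCV replicon replication; test concentration not given here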
[13] = molecular target: Left-right determination factor 2 (Homo sapiens) (UniProt O00292); assay: small molecules binding LEFTY2 protein – biochemical, small-molecule microarray, 635 nm fluorescence scan, primary screen (AID 1110); conditions: higher = more signal
[14] = molecular target: Calmodulin-1 (Homo sapiens) (UniProt P0DP23); assay: small molecules binding calmodulin-1 with EGTA – biochemical, small-molecule microarray, Cy5-labelled CALM1, profiling panel (AID 1111); conditions: Cy5-CALM1 binding fluorescence, higher = more signal;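 also: labelled calmodulin applied in Tris saline Tween buffer holding calcium plus EGTA and DTT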
[15] = molecular target: Calmodulin-1 (Homo sapiens) (UniProt P0DP23); assay: small molecules binding Ca-loaded calmodulin-1 – biochemical, small-molecule microarray, Cy5-labelled CALM1, plus calcium, artefact control for SMM control-protein annotation, profiling panel (AID 1112); conditions: Cy5-CALM1 binding fluorescence, higher = more signal;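 also: score merges spot fluorescence with signal to noise from triplicate slides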
[16] = probe aWnt5a binding to arrayed compounds – biochemical, biotinylated probe, 635/667 nm fluorescence, primary screen (AID 1113); conditions: small-molecule microarray, higher = more signal;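 also: score merges 667 nm fluorescence intensity with signal-to-noise per printed feature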
[17] = probe aShh binding to arrayed compounds – biochemical, biotinylated probe, 635/667 nm fluorescence, primary screen (AID 1114); conditions: small-molecule microarray, higher = more signal;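 also: probe is biotin-labelled aShh protein from a stem cell growth factor screen; measures binding of labelled protein to compounds printed on the slide; score merges feature fluorescence at 667 nm with signal-to-noise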
[18] = probe aNog binding to arrayed compounds – biochemical, biotinylated probe, 635/667 nm fluorescence, primary screen (AID 1115); conditions: small-molecule microarray, higher = more signal;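 also: probe is biotinylated aNog protein used at 0.15 µg/mL for 1 h at 4 C; z-score combines 667 nm fluorescence of each spot with its signal to noise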
[19] = molecular target: Torsin-1A-interacting protein 1 (Homo sapiens) (UniProt Q5JTV8); assay: compound microarray binding of lysate hLAP1 – cell lysate, small-molecule microarray, COS7 lysate, 635/667 nm fluorescence, primary screen (AID 1116); conditions: 635 nm fluorescence, higher = more signal
[20] = molecular target: Alpha-bungarotoxin (Bungarus multicinctus) (UniProt P60615); assay: compounds binding labelled alpha-BTX control protein – biochemical, small-molecule microarray, Alexa647 label, 635/667 nm fluorescence, artefact control for SMM control protein annotation, profiling panel (AID 1117); conditions: alpha-BTX-A647 binding fluorescence, higher = more signal
Sequence of Alpha-bungarotoxin (Bungarus multicinctus) (P60615 whole entry, looked up): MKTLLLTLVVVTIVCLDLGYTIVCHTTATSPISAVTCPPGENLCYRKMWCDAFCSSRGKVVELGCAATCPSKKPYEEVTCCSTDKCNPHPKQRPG

Sequence of Dickkopf-related protein 1 (Homo sapiens) (O94907 whole entry, looked up): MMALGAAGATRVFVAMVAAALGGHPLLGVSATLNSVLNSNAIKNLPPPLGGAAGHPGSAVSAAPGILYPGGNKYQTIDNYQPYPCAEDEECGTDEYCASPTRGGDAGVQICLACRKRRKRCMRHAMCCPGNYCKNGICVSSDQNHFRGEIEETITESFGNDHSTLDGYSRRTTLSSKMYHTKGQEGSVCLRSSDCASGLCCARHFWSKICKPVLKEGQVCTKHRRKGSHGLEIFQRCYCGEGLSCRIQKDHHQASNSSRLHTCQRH
Sequence of Epidermal growth factor receptor (Homo sapiens) (P00533 whole entry, looked up): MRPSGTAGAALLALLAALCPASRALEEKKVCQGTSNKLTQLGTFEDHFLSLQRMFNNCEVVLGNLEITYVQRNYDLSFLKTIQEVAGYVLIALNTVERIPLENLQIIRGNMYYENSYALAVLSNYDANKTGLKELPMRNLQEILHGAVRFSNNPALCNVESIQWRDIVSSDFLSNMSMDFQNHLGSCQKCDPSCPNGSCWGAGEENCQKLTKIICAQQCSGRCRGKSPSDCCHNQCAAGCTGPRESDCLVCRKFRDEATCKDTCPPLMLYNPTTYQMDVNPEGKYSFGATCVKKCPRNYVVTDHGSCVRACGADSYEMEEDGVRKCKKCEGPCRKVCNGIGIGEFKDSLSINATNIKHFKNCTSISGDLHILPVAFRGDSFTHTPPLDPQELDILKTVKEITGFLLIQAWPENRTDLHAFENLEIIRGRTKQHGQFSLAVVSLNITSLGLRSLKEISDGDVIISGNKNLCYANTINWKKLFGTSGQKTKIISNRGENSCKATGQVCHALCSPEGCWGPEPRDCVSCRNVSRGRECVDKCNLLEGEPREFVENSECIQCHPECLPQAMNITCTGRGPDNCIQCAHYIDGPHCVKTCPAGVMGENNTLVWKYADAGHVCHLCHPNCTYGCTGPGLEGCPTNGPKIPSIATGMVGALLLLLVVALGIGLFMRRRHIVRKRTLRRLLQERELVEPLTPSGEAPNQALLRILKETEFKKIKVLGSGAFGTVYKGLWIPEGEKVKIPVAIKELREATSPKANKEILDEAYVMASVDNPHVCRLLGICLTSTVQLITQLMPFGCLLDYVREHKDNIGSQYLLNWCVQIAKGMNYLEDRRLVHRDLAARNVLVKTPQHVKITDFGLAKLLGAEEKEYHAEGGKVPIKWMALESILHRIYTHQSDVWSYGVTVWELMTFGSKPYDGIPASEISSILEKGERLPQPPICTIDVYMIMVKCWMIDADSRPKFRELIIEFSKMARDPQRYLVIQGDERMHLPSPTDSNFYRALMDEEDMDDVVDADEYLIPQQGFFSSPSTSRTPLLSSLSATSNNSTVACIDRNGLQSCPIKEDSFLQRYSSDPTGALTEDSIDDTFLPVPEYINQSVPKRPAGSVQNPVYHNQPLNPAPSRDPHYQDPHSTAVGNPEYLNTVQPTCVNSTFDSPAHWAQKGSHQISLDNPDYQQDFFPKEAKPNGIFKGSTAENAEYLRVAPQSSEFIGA
Sequence of Fibroblast growth factor 10 (Homo sapiens) (O15520 whole entry, looked up): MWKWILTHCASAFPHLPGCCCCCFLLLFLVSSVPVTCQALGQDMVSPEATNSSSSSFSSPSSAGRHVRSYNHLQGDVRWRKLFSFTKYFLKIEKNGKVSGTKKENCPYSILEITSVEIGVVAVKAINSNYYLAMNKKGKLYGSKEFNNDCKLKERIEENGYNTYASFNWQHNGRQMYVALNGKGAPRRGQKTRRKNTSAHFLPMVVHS
Sequence of Left-right determination factor 2 (Homo sapiens) (O00292 whole entry, looked up): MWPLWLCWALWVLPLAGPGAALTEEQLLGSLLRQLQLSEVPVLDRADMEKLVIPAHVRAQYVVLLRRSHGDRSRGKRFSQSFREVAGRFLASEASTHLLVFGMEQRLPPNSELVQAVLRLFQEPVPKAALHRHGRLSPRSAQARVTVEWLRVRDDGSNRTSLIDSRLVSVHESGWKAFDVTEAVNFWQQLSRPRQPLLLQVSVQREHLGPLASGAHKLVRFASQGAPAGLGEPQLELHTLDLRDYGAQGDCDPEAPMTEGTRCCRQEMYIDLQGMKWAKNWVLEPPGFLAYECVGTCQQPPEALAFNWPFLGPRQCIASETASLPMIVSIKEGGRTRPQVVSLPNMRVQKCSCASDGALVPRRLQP
Sequence of Torsin-1A-interacting protein 1 (Homo sapiens) (Q5JTV8 whole entry, looked up): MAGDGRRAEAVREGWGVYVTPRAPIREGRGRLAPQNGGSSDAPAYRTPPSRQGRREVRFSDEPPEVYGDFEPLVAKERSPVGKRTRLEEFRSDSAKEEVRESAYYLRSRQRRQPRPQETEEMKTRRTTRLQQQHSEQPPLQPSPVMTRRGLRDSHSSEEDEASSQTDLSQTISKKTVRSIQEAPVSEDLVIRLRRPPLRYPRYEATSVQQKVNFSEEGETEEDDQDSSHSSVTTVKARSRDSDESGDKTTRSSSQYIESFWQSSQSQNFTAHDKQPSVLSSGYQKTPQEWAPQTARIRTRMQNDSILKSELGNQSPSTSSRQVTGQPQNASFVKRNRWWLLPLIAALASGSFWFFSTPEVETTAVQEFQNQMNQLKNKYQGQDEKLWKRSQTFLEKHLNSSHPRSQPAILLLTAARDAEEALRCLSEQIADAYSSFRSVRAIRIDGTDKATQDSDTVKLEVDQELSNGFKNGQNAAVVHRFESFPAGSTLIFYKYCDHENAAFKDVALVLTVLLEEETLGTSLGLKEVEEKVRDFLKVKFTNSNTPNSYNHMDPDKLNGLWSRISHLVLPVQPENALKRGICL
Sequence of Follistatin-related protein 3 (Homo sapiens) (O95633 whole entry, looked up): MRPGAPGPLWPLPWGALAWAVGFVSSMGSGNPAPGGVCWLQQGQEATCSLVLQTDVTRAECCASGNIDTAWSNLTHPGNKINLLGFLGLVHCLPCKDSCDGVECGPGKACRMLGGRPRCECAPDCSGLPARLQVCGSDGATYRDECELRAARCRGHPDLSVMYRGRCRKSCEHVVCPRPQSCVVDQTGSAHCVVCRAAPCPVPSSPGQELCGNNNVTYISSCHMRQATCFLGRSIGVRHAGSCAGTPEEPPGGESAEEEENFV

| SMILES | composite z-score [1] | composite z-score [2] | composite z-score [3] | z-score [4] | composite z-score [5] | composite z-score [6] | composite z-score [7] | composite z-score [8] | composite z-score [9] | composite z-score [10] | composite z-score [11] | z-score [12] | composite z-score [13] | composite z-score [14] | composite z-score [15] | composite z-score [16] | composite z-score [17] | composite z-score [18] | composite z-score [19] | composite z-score [20] |
| --- | --- | --- | --- | --- | --- | --- | --- | --- | --- | --- | --- | --- | --- | --- | --- | --- | --- | --- | --- | --- |
| CC(CO)N1C(=O)[C@@H]2C3C(=O)OCCC=C[C@H]3OC23C=CCN(C(C)(C)C)C(=O)[C@@H]13 (stereo not given in full) | -0.117 and -0.15 | -0.216 and 0.073 | 0.254 and 0.178 | 0.612 (inactive) and -0.541 (inactive) | -0.941 and 0.229 | -0.875 and 0.449 | -0.839 and -0.726 | -0.464 and 0.008 | -0.476 and -0.008 | 0.298 and 1.11 | -0.925 and -1 | -0.319 and -0.502 | -1.51 and -0.114 | -0.286 and -0.991 | 1.02 and -1.03 | -0.222 and -0.0584 | -0.168 and -0.0553 | -0.219 and -0.46 | 0.232 and 1.48 | -2.94 and -0.198 |
| CCOC(=O)NN=C1C[C@@H](O)[C@@H](O)[C@@H]2[C@@H]3C(=O)N(Cc4ccccc4)C(=O)[C@@H]3CC[C@@H]12 | 0.454 | -0.287 | -0.655 | 0.477 (inactive) | 0.118 | 0.304 | 0.542 | 0.59 | 0.355 | -0.208 | -0.337 | -0.16 | 0.349 | -0.546 | -0.659 | 0.134 | -0.2 | -0.207 | 0.297 | -0.168 |
| COC(=O)[C@@]1(Cc2ccc(OC)cc2)[C@H]2c3cc(C(=O)N(C)C)n(Cc4ccc(O)c(OC)c4)c3C[C@H]2CN1C(=O)c1ccccc1 | 1.17 and 1.27 | 0.714 and 0.773 | 1.08 and 0.94 | -2.55 (inactive) and -2.51 (inactive) | 0.113 and 1.15 | 0.568 and -0.198 | -0.14 and -0.143 | 0.418 and 0.592 | -0.529 and -0.128 | 0.876 and 0.416 | 1.31 and 1.43 | -1.33 and -1.83 | -0.3 and -0.586 | 2.32 and 1.21 | 0.88 and 0.206 | -0.208 and 0.201 | -0.374 and 0.632 | 0.231 and 1.94 | 2.63 and 1.12 | 0.526 and 0.245 |
| CCCNC(=O)OC[C@H]1O[C@H](CCON=C(C)CCN2CCc3nc(-c4ccccc4)c(-c4ccccc4)cc3C2)C=C[C@@H]1Oc1ccc(OC)cc1 | 0.274 | -0.128 | -0.155 | -0.0345 (inactive) | 0.0705 | -0.0859 | 0.0142 | 0.254 | 0.431 | 0.67 | 0.518 | -3.28 | 0.135 | -0.0233 | -0.0536 | -0.0535 | -0.0299 | -0.321 | 0.32 | 0.316 |
| C=CCN(C(=O)C1N(C(C)(C)CO)C(=O)C2C(C(=O)O)C3C=CC21O3)C(C)(C)C (stereo not given) | -0.0242 and 0.712 | 0.338 and 0.0018 | 1.06 and 1.01 | 0.153 (inactive) and -0.231 (inactive) | -0.95 and -1.33 | -1.24 and -1.03 | -2.18 and -1.68 | -2.45 and -2.42 | -2.28 and -3.04 | -3 and -3.14 | -0.898 and 0.0796 | -0.276 and -0.577 | -3.78 and -1.84 | -0.742 and -0.353 | 0.271 and 0.369 | -0.286 and -0.148 | -0.138 | -0.183 and -0.0144 | -1.69 and 3.03 | -2.08 and 1.04 |
| CCOC(=O)NN=C1C[C@@H](O)[C@@H](O)[C@@H]2[C@@H]3C(=O)N(Cc4ccc5c(c4)OCO5)C(=O)[C@@H]3CC[C@@H]12 | 0.0867 | -0.0464 | -0.331 | 0.0278 (inactive) | 0.0364 | 0.424 | 0.231 | -0.406 | 0.0071 | -0.134 | 0.431 | -0.398 | -0.0145 | 0.257 | -0.727 | -0.006 | -0.0011 | -0.252 | 0.629 | 0.619 |
| C=CCN(C(=O)C(c1cccs1)N(C(=O)/C=C\C(=O)O)c1c(Cl)cccc1CO)c1ccc(OC)cc1 (stereo not given) | 1.67 and 0.504 | 0.218 and 1.01 | 1.24 and 1.27 | -1.13 (inactive) and -0.482 (inactive) | -1.5 and -1.19 | -0.625 and -0.907 | -2.29 and -1.02 | -2.23 and -1.78 | -4.06 and -2.06 | -0.828 and -0.09 | -0.523 and -0.539 | -0.16 and -0.604 | -2.96 and -1.51 | -0.0794 and -0.107 | 1.06 and 0.804 | -0.285 and -0.096 | -0.0011 and 0.173 | 0.709 and -0.0216 | 1.81 and -0.188 | -1.73 and -0.053 |
| C=CCN(C(=O)C(c1cccs1)N(CCOCCO)C(=O)/C=C\C(=O)O)c1ccc(OC)cc1 (stereo not given) | -1.53 and -0.0146 | -0.626 and -0.357 | -0.183 and 0.97 | -1.88 (inactive) and -1.58 (inactive) | -0.934 and -0.942 | -0.903 and -0.645 | -0.254 and -1.5 | -0.603 and -1.07 | -0.151 and -2.76 | -0.539 and -0.186 | -2.11 and -1.15 | 1.49 and 0.42 | 0.0612 and -1.47 | -0.328 and -1.13 | -0.0309 and 0.36 | -0.214 and -0.232 | -0.291 and -0.138 | -0.636 and 0.146 | -0.618 and -0.178 | -0.744 and -2.86 |
| C=CCN(CCCC)C(=O)C(c1cccs1)N(CCOCCO)C(=O)/C=C\C(=O)O (stereo not given) | 1.66 and -1.5 | 0.103 and -0.18 | 0.792 and 0.161 | -1.21 (inactive) and -1.32 (inactive) | -1.19 and -0.522 | -1.39 and -0.479 | -2.24 and -0.346 | -1.97 and -0.993 | -1.56 and -1.03 | -0.593 and 0.566 | -1 and -0.515 | -0.166 and 0.999 | -2.21 and -0.742 | -0.501 and -0.702 | 0.988 and 0.502 | -0.193 and -0.096 | -0.2 | 0.136 and 0.295 | 1.2 and 1.09 | -2.1 and 0.069 |
| CC(C)[Si]1(C(C)C)OCc2cc(CCCc3cc4c(c(CCc5ccccc5)n3)[Si](C(C)C)(C(C)C)OC4)nc(CCc3ccccc3)c21 | -1.24 and 0.202 | -0.181 and -0.246 | 0.057 and -0.55 | -1.52 (inactive) and 0.459 (inactive) | -0.0405 and 0.57 | -0.0221 and 0.559 | 0.327 and 0.456 | -0.291 and 0.745 | -0.106 and 0.458 | 0.557 and 0.0127 | 0.206 and 0.469 | -1.17 and -0.347 | 0.0155 and 0.497 | -0.372 and -0.238 | 0.797 and -0.487 | -0.152 and -0.148 | -0.27 and 0.0141 | -0.139 and -0.0168 | -0.421 and 0.248 | -1.36 and 0.0493 |
